The results in this text go back to ChEMBL document CHEMBL4513141, “CO-ADD screening of NIH (USA) - Clinical Collection” (2021).

The test system of one experiment is Staphylococcus aureus. Conditions: Concentration 20 uM; ASSAY_TEST Inhibition of Bacterial Growth; detection method Absorption (OD600); MEDIA CAMHB; plate type 384well; NBS; CORNING #3640; time 18 hr.
A further experiment relates to Escherichia coli. To be noted: Concentration 20 uM; ASSAY_TEST Inhibition of Bacterial Growth; detection method Absorption (OD600); MEDIA CAMHB; plate type 384well; NBS; CORNING #3640; time 18 hr.

Results with a measured potency or affinity are listed apart.

One may read the Inhibition as the change of the read-out against control, counted positive when it falls. Turning to `C[C@H]1[C@@H](OC(=O)CCC(=O)O)O[C@@H]2O[C@@]3(C)CC[C@H]4[C@H](C)CC[C@@H]1[C@@]24OO3`, the Inhibition in the experiment with Staphylococcus aureus was -17.43%; in the experiment on Escherichia coli, 12.24%.

As to `COCCOC(=O)C1=C(C)NC(C)=C(C(=O)OC(C)C)C1c1cccc([N+](=O)[O-])c1` (stereo unspecified) [NIMODIPINE], the values for the Inhibition in the experiment with Staphylococcus aureus and in the experiment on Escherichia coli were 7.57% and 4.2%, respectively.

Consider `CCCOc1ccc(C(=O)OCCN(CC)CC)cc1N.Cl` [PROPARACAINE HYDROCHLORIDE], for which the Inhibition with Staphylococcus aureus is -1.38%; in the experiment with Escherichia coli, 2.71%.

For the compound `CCN(Cc1ccncc1)C(=O)C(CO)c1ccccc1` (stereo unspecified) [TROPICAMIDE], the Inhibition came out at 7.97% in the experiment on Staphylococcus aureus and 5.49% in the experiment on Escherichia coli.

`O=C1C(CC[S+]([O-])c2ccccc2)C(=O)N(c2ccccc2)N1c1ccccc1` (stereo unspecified) [SULFINPYRAZONE]: the Inhibition with Staphylococcus aureus turned out to be 18.52%; with Escherichia coli it was 6.57%.

For `CNCCCN1c2ccccc2CCc2ccccc21.Cl` [DESIPRAMINE HYDROCHLORIDE], the values for the Inhibition with Staphylococcus aureus and with Escherichia coli were 7.54% and -0.24%, respectively.

As to `CS(=O)(=O)c1ccc(-c2cc(Br)sc2-c2ccc(F)cc2)cc1` [DUP-697], the Inhibition in the experiment with Staphylococcus aureus is reported as 14.13%; with Escherichia coli it was -0.37%.

`OCCN1C[C@H](O)[C@@H](O)[C@H](O)[C@H]1CO` [MIGLITOL]: the Inhibition in the experiment with Staphylococcus aureus is given as 16.69%; in the experiment with Escherichia coli it was 5.82%.

`Oc1ccc(/C=C/c2cc(O)cc(O)c2)cc1` [RESVERATROL]: the values for the Inhibition in the experiment with Staphylococcus aureus and with Escherichia coli were 19.49% and 1.45%, respectively.

For the compound `CC(=O)OCC(=O)[C@@]1(O)CC[C@H]2[C@@H]3CCC4=CC(=O)CC[C@]4(C)[C@H]3C(=O)C[C@@]21C` [CORTISONE ACETATE], the Inhibition stood at 12.24% with Staphylococcus aureus and 5.41% in the experiment with Escherichia coli.

Consider `Cl.c1ccc(CC2=NCCN2)cc1` [TOLAZOLINE HYDROCHLORIDE], for which the results for the Inhibition in the experiment on Staphylococcus aureus and with Escherichia coli were 7.13% and 4.19%, respectively.

Take `C#C[C@]1(O)CC[C@H]2[C@@H]3[C@H](C)CC4=C(CCC(=O)C4)[C@H]3CC[C@@]21C` [TIBOLONE]: the Inhibition came out at 12.93% in the experiment with Staphylococcus aureus and 2.02% with Escherichia coli.

As for `CCCCN1CCCC1CNC(=O)c1cc(C#N)c2ccccc2c1OC` (stereo unspecified) [NAFADOTRIDE], the Inhibition is on record as 6.62% with Staphylococcus aureus and 2.47% with Escherichia coli.

`CN1CCN(CCCN2c3ccccc3Sc3ccc(C(F)(F)F)cc32)CC1.Cl.Cl` [TRIFLUOPERAZINE HYDROCHLORIDE]: the Inhibition with Staphylococcus aureus amounted to 19.71%; in the experiment with Escherichia coli, 0.85%.

Take `CCOc1cc(CC(=O)N[C@@H](CC(C)C)c2ccccc2N2CCCCC2)ccc1C(=O)O` [REPAGLINIDE]: the Inhibition is 15.76% in the experiment with Staphylococcus aureus and -4.96% with Escherichia coli.

For `C[C@H]1C[C@@H]2[C@H]([C@@H](O)C[C@@]3(C)[C@H]2CC[C@]3(O)C(=O)CO)[C@@]2(C)C=CC(=O)C=C12` [METHYLPREDNISOLONE], the figures for the Inhibition in the experiment with Staphylococcus aureus and with Escherichia coli were 7.4% and 5%, respectively.

Turning to `CCCSc1ccc2[nH]c(NC(=O)OC)nc2c1` [ALBENDAZOLE], the Inhibition with Staphylococcus aureus was 3.05%; in the experiment on Escherichia coli, 1.87%.

For the compound `C[C@H]1O[C@@H](O[C@H]2[C@@H](O)C[C@H](O[C@H]3[C@@H](O)C[C@H](O[C@H]4CC[C@@]5(C)[C@H](CC[C@@H]6[C@@H]5C[C@@H](O)[C@]5(C)C(C7=CC(=O)OC7)CC[C@]65O)C4)O[C@@H]3C)O[C@@H]2C)C[C@H](O)[C@@H]1O` (stereo partly specified), the Inhibition in the experiment with Staphylococcus aureus was 15.53%; in the experiment with Escherichia coli, -7.29%.

For the compound `CNCCCCOc1ccccc1Cc1ccccc1.Cl`, the Inhibition with Staphylococcus aureus is listed as 10.88%; in the experiment on Escherichia coli it was 6.1%.

Turning to `CC(C)c1nc(CN(C)C(=O)N[C@H](C(=O)N[C@@H](Cc2ccccc2)C[C@H](O)[C@H](Cc2ccccc2)NC(=O)OCc2cncs2)C(C)C)cs1` [RITONAVIR], the figures for the Inhibition with Staphylococcus aureus and in the experiment with Escherichia coli were 13.2% and -0.63%, respectively.

In the case of `COc1ccc(-c2oc3c(CC=C(C)C)c(O[C@@H]4O[C@H](CO)[C@@H](O)[C@H](O)[C@H]4O)cc(O)c3c(=O)c2O[C@@H]2O[C@@H](C)[C@H](O)[C@@H](O)[C@H]2O)cc1` [ICARIIN], the figures for the Inhibition with Staphylococcus aureus and in the experiment with Escherichia coli were 11.47% and -5.7%, respectively.

For `CNC(=C[N+](=O)[O-])NCCSCc1ccc(CN(C)C)o1.Cl` [RANITIDINE HYDROCHLORIDE], the figures for the Inhibition with Staphylococcus aureus and in the experiment on Escherichia coli were -17.46% and 4.52%, respectively.

Regarding `CCCC(=O)Nc1ccc(OCC(O)CNC(C)C)c(C(C)=O)c1.Cl` (stereo unspecified) [ACEBUTOLOL HYDROCHLORIDE], the Inhibition is recorded as 10.2% with Staphylococcus aureus and 2.85% in the experiment with Escherichia coli.

In the case of `CCCc1cc(=O)[nH]c(=S)[nH]1` [PROPYLTHIOURACIL], the Inhibition was found to be 17.4% with Staphylococcus aureus and 8.71% in the experiment on Escherichia coli.

For `CC[N+](C)(CC)CCOC(=O)C(O)(c1ccccc1)C1CCCCC1.[Br-]` (stereo unspecified) [OXYPHENONIUM BROMIDE], the Inhibition stood at 12.65% in the experiment with Staphylococcus aureus and 3.27% with Escherichia coli.

For `CCCN1CCCC[C@H]1C(=O)Nc1c(C)cccc1C.Cl` [ROPIVACAINE HYDROCHLORIDE], the Inhibition stood at 13.36% with Staphylococcus aureus and 1.04% in the experiment with Escherichia coli.

Consider `Cl.OC(CCN1CCCC1)(c1ccccc1)C1CCCCC1` (stereo unspecified) [PROCYCLIDINE HYDROCHLORIDE], for which the figures for the Inhibition in the experiment with Staphylococcus aureus and in the experiment with Escherichia coli were 17.75% and -5.9%, respectively.

For the compound `CCc1c(C)[nH]c2c1C(=O)C(CN1CCOCC1)CC2.Cl` (stereo unspecified) [MOLINDONE HYDROCHLORIDE], the Inhibition in the experiment with Staphylococcus aureus is -5.38%; with Escherichia coli, 4.7%.
